According to PubChem BioAssay:
Values without a mark were called inactive. For part of these data: Results with a measured potency or affinity are listed apart. Calls of active or inactive are those of the source. Unless noted, the rule behind the calls is not given here.

Experiments:
[1] = antimalarial activity against Dd2 strain (AID 2302;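 active = growth inhibition above 50% at the single 2 µM test dose, taken to imply half-maximal potency below 2 µM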;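 note: 0% = DMSO untreated growth and 100% = chloroquine plus artemisinin killed control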); details: P. falciparum Dd2 in RBCs, LDH growth readout, 72 h; at 2 µM; active compounds read high
[2] = human hepatoma cell viability loss – ATP luminescence, cytotoxicity control for P. falciparum antimalarial project, primary screen (AID 2303;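 active = inhibition above 50%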;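 note: 0% = DMSO wells and 100% = digitonin-killed cells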); details: HepG2 viability, 24-48 h, at 10 µM, active compounds read high
[3] = biological target: L-lactate dehydrogenase (Plasmodium falciparum (isolate CDC / Honduras)) (UniProt Q27743); assay: PfLDH activity inhibition – cell lysate, 3D7 strain, counter-screen for P. falciparum growth inhibition project (AID 2304);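 note: 0% = vehicle and 100% = reference inhibitor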; details: P. falciparum 3D7 crude extract, LDH APAD/NBT absorbance; at 2 µM; active compounds read high
[4] = inhibition of 3D7 malaria parasite growth – strain 3D7 (AID 2306);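 note: 0% = DMSO wells and 100% = chloroquine plus artemisinin control wells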; details: P. falciparum 3D7 erythrocytic growth, LDH absorbance, 72 h; at 2 µM; active compounds read high
[5] = biological target: Calcium-dependent protein kinase 1 (Plasmodium falciparum (isolate 3D7)) (UniProt P62344); assay: PfCDPK1 kinase inhibitors, biochemical, TCAMS library (AID 1159585; cut-off not given, nearly all actives have IC50 up to about 0.98 µM;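 note: inhibitors leave more ATP so luminescence rises with inhibition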); details: recombinant PfCDPK1, Kinase-Glo ATP depletion luminescence
[6] = biological target: Plasmodium falciparum protein kinase 6 (PK6, PF3D7_1337100) (UniProt Q8IDW1); assay: PfPK6 kinase inhibitors, biochemical, TCAMS library (AID 1159586); details: recombinant PfPK6, Kinase-Glo ATP depletion luminescence
[7] = biological target: Protein kinase 7 (PK7), Plasmodium falciparum 3D7 (PF3D7_0213400) (UniProt Q7YTF7); assay: inhibition of Plasmodium PK7 catalytic activity – biochemical, TCAMS antimalarial set, Kinase-Glo luminescence (AID 1159587); details: recombinant PfPK7, Kinase-Glo ATP depletion luminescence
[8] = biological target: Calcium-dependent protein kinase 4 (Plasmodium falciparum (isolate 3D7)) (UniProt Q8IBS5); assay: PfCDPK4 kinase inhibitors, biochemical, TCAMS library (AID 1159588; cut-off not given, nearly all actives have IC50 up to about 0.91 µM); details: recombinant PfCDPK4, Kinase-Glo ATP depletion luminescence
Calcium-dependent protein kinase 4 (Plasmodium falciparum (isolate 3D7)), sequence (Q8IBS5 whole entry, looked up): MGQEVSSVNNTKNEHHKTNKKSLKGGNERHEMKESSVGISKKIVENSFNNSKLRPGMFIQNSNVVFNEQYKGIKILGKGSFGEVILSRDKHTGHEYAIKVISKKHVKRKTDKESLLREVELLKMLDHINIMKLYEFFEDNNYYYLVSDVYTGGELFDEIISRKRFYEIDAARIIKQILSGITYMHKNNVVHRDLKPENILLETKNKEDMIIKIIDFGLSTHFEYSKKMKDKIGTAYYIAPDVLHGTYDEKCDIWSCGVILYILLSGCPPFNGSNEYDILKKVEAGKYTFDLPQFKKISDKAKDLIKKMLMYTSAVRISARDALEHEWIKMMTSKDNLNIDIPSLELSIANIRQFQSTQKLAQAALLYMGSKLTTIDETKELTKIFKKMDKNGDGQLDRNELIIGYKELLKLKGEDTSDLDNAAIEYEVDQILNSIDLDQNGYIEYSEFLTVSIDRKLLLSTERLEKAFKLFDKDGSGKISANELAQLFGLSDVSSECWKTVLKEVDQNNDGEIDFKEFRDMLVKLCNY

Protein kinase 7 (PK7), Plasmodium falciparum 3D7 (PF3D7_0213400), sequence (Q7YTF7 1-343): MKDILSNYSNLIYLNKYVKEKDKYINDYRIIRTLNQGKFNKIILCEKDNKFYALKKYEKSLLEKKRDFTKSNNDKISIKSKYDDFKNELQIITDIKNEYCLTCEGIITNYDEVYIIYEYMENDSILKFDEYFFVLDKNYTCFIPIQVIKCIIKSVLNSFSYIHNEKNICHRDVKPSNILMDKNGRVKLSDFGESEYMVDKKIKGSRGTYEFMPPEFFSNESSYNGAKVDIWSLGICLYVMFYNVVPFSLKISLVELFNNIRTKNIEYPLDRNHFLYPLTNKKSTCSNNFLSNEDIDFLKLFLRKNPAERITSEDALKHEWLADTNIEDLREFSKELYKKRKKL
Calcium-dependent protein kinase 1 (Plasmodium falciparum (isolate 3D7)), sequence (P62344 whole entry, looked up): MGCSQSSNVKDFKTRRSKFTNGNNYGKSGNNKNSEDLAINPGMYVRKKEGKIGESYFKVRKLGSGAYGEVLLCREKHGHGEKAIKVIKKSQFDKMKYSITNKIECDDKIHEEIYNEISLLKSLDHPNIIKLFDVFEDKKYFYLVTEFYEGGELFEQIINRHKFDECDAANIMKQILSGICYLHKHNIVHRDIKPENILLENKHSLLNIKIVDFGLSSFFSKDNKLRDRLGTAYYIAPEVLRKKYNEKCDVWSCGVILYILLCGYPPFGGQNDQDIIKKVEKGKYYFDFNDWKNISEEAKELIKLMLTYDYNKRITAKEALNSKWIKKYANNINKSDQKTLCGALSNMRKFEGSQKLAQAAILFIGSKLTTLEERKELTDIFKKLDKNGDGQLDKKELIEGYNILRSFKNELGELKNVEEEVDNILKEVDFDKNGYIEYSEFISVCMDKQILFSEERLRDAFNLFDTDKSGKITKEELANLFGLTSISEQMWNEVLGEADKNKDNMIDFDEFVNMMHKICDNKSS
Plasmodium falciparum protein kinase 6 (PK6, PF3D7_1337100), sequence (Q8IDW1 1-305): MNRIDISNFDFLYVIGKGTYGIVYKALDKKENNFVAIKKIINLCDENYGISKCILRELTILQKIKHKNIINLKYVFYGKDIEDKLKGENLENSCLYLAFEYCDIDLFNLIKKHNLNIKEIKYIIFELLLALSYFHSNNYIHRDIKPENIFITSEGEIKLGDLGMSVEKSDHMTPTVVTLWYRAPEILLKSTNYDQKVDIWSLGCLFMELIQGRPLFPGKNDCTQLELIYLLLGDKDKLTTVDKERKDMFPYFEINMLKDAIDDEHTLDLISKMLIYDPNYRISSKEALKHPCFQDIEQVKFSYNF
L-lactate dehydrogenase (Plasmodium falciparum (isolate CDC / Honduras)), sequence (Q27743 whole entry, looked up): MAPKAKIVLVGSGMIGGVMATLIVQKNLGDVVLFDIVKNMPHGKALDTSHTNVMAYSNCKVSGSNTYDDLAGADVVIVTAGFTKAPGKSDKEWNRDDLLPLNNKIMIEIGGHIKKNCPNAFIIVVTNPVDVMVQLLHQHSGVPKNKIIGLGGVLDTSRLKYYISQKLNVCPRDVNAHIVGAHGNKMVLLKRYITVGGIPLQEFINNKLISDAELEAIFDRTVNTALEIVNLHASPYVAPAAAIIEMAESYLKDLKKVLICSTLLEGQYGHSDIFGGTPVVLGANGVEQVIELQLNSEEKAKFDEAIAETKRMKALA

Cc1cccc(C(=O)N2CCN(Cc3cccc(NC(=O)c4ccco4)c3)CC2)c1
growth inhibition [1]: 79% (active) | inhibition [2]: 7% | inhibition [3]: 1% | growth inhibition [4]: 94% (active) | outcome [5]: inactive | outcome [6]: inactive | outcome [7]: inactive | outcome [8]: inactive

N[C@@H](Cc1cc(I)c(Oc2ccc(O)c(C(=O)O)c2)c(I)c1)C(=O)O
growth inhibition [1]: 21% | inhibition [2]: 57% (active) | inhibition [3]: -1% | growth inhibition [4]: 97% (active) | outcome [5]: inactive | outcome [6]: inactive | outcome [7]: inactive | outcome [8]: inactive

C=CCc1cccc(C)c1OCCCON1C(N)=NC(N)=NC1(C)C
growth inhibition [1]: 95% (active) | inhibition [2]: 65% (active) | inhibition [3]: -8% | growth inhibition [4]: 94% (active) | outcome [5]: inactive | outcome [6]: inactive | outcome [7]: inactive | outcome [8]: inactive
